Test in all cases: NCI-60 one-dose screen, 48 h (100 = growth as untreated, 0 = no growth, -100 = all killed)
Settings in all cases: 10 µM

For test [1], the system named is SK-MEL-2 melanoma.
The subject of test [2] is EKVX NSCLC.
Test [3] concerns SN12C renal.
For test [4], the system named is UO-31 renal.
The test system of test [5] is TK-10 renal.
The test system of test [6] is ACHN renal.
In test [7] the test system is CAKI-1 renal.
Test [8] concerns A498 renal.
The test system of test [9] is CCRF-CEM leukemia.
The subject of test [10] is MOLT-4 leukemia.

Compounds without any hit were thinned out: in the full panel of roughly 83,000, 20% have a hit.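 The endpoint reported here, percent growth, reads 100 for growth as untreated, 0 for no net growth and -100 for all cells dead.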 A number with no mark means an inactive call. Active and inactive are the calls of the source. How the source made its calls: active means growth percent below 10; inactive means the rest.

Take `C#CCNCCCN1C(=O)c2ccc3c4c(ccc(c24)C1=O)C(=O)N(CCCNCC#C)C3=O`: the growth is -21.5% (active) in test [1]; -79.3% (active) in test [2]; -97.7% (active) in test [3]; -62.1% (active) in test [4]; -11.3% (active) in [5]; -33.1% (active) in test [6]. In addition, the growth is -77.9% (active) in test [7], -96.2% (active) in test [8], -0.672% (active) in [9] and -13.1% (active) in test [10].

As to `COc1cc(Cn2c(-c3ccccc3)c(Cl)c3c2-c2oncc2CC3)cc(OC)c1`, the growth in test [1] was 75.3%; in test [2], 90.6%; in test [3], 92%; in [4], -7.99% (active); in test [5], 104%; in test [6] it was 69.2%. Further, the growth in [7] is 47.3%; in test [8], 26.5%; in test [9], 9.93% (active); in [10] it was 5.45% (active).

`O=C(O)c1ccccc1C(=O)c1cccc2c(F)cccc12`: the growth is 103% in [1]; 108% in [2]; 100% in [3]; 87.1% in [4]; 110% in [5]; 98.2% in test [6]. Further, the growth in test [7] was 104%; in [8], 130%; in test [9], 92.3%; in test [10], 93.1%.

As to `COc1ccc(C2=Cc3ccc(OC(C)=O)cc3OC2)cc1`, the growth in [1] is 97.5%; in test [2], 66.2%; in test [3] it was 87.2%; in [4], 49.1%; in test [5] it was 102%; in test [6], 80.8%. In addition, the growth in [7] is 88.2%; in test [8], 82.2%; in [9] it was 70.8%; in test [10], 44.5%.

On to `N#C/C(=C\N1C(=O)/C(=C/c2cccc([N+](=O)[O-])c2)SC1=S)c1nc2ccccc2s1`, for which the growth was 73.1% in test [1]; 81% in [2]; 94.9% in test [3]; 56.3% in [4]; 120% in test [5]; 81.5% in test [6]. The growth in test [7] is 85.2%; in [8] it was 71.8%; in test [9], 85.9%; in [10] it was 87%.

As to `CCOC(=O)c1c(Cl)c2c(n1Cc1cccc(OC)c1)-c1oncc1CC2`, the growth in test [1] was 27.8%; in test [2] it was 56.4%; in test [3], 42.7%; in test [4], -1.88% (active); in test [5] it was 54.7%; in test [6], 44.8%. Besides, the growth was 7.94% (active) in test [7], 1.89% (active) in test [8], 15.8% in test [9] and 25.9% in test [10].

In the case of `COc1ccc2c(c1)/C(=C/c1cc(OC)c(OC)c(OC)c1)C(=O)N2C`, the growth was 24.3% in test [1]; 47.3% in test [2]; 25.3% in test [3]; 16.9% in [4]; 22.1% in test [5]; 26.9% in test [6]. Besides, the growth is -8.56% (active) in [7], 23.4% in [8], 20.4% in test [9] and 16% in test [10].

For `COC1OC2COC(c3ccccc3)OC2C(=O)C1NC(=O)c1ccccc1` (stereo not drawn), the growth is 94% in test [1]; 79.5% in test [2]; 96.7% in test [3]; 72.5% in test [4]; 108% in test [5]; 98.9% in [6]. Also, the growth is 88.9% in test [7], 116% in test [8], 97.7% in test [9] and 110% in [10].

Consider `CCOC(=O)c1cc2c(n1Cc1cc(OC)cc(OC)c1)-c1oncc1CC2`, for which the growth was 26.7% in test [1]; 34.5% in [2]; 40.9% in [3]; 19.4% in test [4]; 53.2% in test [5]; 47.1% in [6]. In addition, the growth in test [7] was 29.2%; in test [8], 24.9%; in test [9], 13.2%; in test [10], 23.6%.

Turning to `COc1cc(/C=C/C(=O)c2cc(-c3ccc(C(F)(F)F)cc3)ccc2O)cc(OC)c1OC`, the growth in test [1] is 70.1%; in [2], 61.2%; in [3], 66.7%; in test [4], 46.7%; in test [5] it was 98%; in [6], 68.4%. The growth in test [7] is 47.2%; in test [8] it was 82.6%; in test [9], 7.45% (active); in [10], 15.5%.

For `S=C(Cc1ccc(-c2ccccc2)cc1)N1CCOCC1`, the growth was 88.5% in test [1]; 95.4% in test [2]; 99.8% in test [3]; 83.9% in [4]; 98.4% in test [6]; 90.4% in [7]. In addition, the growth in [8] is 82%; in [10] it was 99.7%.

For `COc1ccc(-c2n/c(=C\c3c(O)[nH]c4ccccc34)cc3c2=Nc2ccccc2-3)cc1`, the growth in test [1] was 84.5%; in test [2], 72.4%; in test [3], 91.6%; in test [4], 58.3%; in test [5] it was 97.5%; in test [6] it was 98.7%. Also, the growth is 71.6% in test [7], 56.2% in [8] and 2.65% (active) in test [10].

In the case of `CC1(C)CCc2cc(-c3ccn(S(=O)(=O)c4ccc(Cl)cc4)n3)ccc2O1`, the growth is 92.2% in [1]; 54.5% in test [2]; 72.8% in test [3]; 75.6% in test [4]; 77% in test [5]; 89.4% in [6]. Moreover, the growth was 64.3% in [7], 70.8% in test [8], 64.2% in test [9] and 65.4% in test [10].

On to `O=C(OCC1OC(n2cc(C(F)(F)F)c(=O)[nH]c2=O)CC1OC(=O)c1ccc([N+](=O)[O-])cc1)c1ccc([N+](=O)[O-])cc1` (stereo not drawn), for which the growth in [1] was 78%; in [2], 107%; in [3], 43.4%; in test [4], 50.3%; in test [5] it was 86.7%; in [6], 16%. The growth in test [7] was 38.6%; in test [8], 60.6%; in [10], 77.4%.

For `COc1cc(NS(C)(=O)=O)ccc1Nc1c2ccc(Cl)cc2nc2c(OC)cccc12`, the growth in test [1] was -45.2% (active); in test [2], 70.4%; in test [3], -10.7% (active); in test [4], 5.23% (active); in test [5], -55.3% (active); in test [7] it was -37% (active). Also, the growth in [8] was -8.95% (active); in test [9], 2.75% (active); in [10] it was -2.38% (active).

In the case of `CCOC(=O)c1cc2c(n1Cc1ccccc1)-c1oncc1CC2`, the growth in test [1] was 85.7%; in test [2], 77%; in test [3], 98.6%; in test [4], 25.4%; in [5], 101%; in test [7] it was 36.5%. In addition, the growth in test [8] was 48.4%; in test [10], 25.2%.

For `CCOC(=O)c1sc(NC(=O)c2cc(OC)c(OC)c(OC)c2)nc1C`, the growth in test [1] was 30.8%; in [2] it was 99.8%; in test [3], 92.6%; in [4] it was 75.7%; in [6] it was 105%; in [7] it was 116%. In addition, the growth was 88.8% in [8], 88.3% in test [9] and 87.6% in test [10].

Regarding `COc1ccc(C(=O)n2nc(CC(=O)NCc3ccccc3)nc2N)cc1`, the growth is 97.5% in test [1]; 113% in test [2]; 92.5% in [3]; 82.9% in test [4]; 103% in [5]; 117% in test [6]. Also, the growth in test [7] was 110%; in test [8], 110%; in test [10], 89.8%.

Take `CC(=O)Oc1ccc(C2=Cc3ccc(OC(C)=O)cc3OC2C)cc1` (stereo not drawn): the growth is 61% in test [1]; 56.7% in [2]; 66.9% in test [3]; 18.6% in [4]; 82.7% in test [5]; 10% in test [6]. Besides, the growth is 43.6% in [7], 82.6% in test [8] and 36.7% in test [10].

Turning to `Cn1cnc([N+](=O)[O-])c1Sc1nnc(-c2ccccc2)c(-c2ccccc2)n1`, the growth in test [1] was 73%; in [2] it was 119%; in test [3], 72.2%; in test [4] it was 55.3%; in test [6], 65.9%; in test [7], -7.14% (active). The figures for the growth in test [8], in test [9] and in test [10] were 97.9%, 8.92% (active) and 41%, respectively.

As to `O=[N+]([O-])c1ccc(S(=O)(=O)OCCCCOS(=O)(=O)c2ccc([N+](=O)[O-])cc2)cc1`, the growth is 115% in test [1]; 95.8% in test [2]; 97% in test [3]; 90.1% in test [4]; 113% in test [5]; 110% in test [6]. Also, the growth in test [7] was 97.9%; in test [8], 104%; in test [10], 94.7%.

Consider `COc1ccccc1CNCCCN1C(=O)c2ccc3c4c(ccc(c24)C1=O)C(=O)N(CCCNCCNCCCN)C3=O`, for which the growth is 24.9% in test [1]; 37.9% in test [2]; 1.16% (active) in test [3]; 77.3% in test [4]; 60.6% in [5]; 51.5% in test [6]. For the same compound, the values for the growth in [7], in test [8] and in [10] were 87.8%, 60.9% and 1.36% (active), respectively.

As for `COc1cc(Cn2c(-c3ccccc3)cc3c2-c2oncc2CC3)cc(OC)c1`, the growth in test [1] is 22.3%; in test [2] it was 43.7%; in test [3], 24.3%; in [4], 9.92% (active); in test [5], 57.4%; in test [7], 18%. Besides, the values for the growth in test [8] and in [10] were -14.7% (active) and 12.2%, respectively.

Turning to `O=C1/C(=C/c2cccs2)CCC/C1=C\c1cccs1`, the growth in test [1] is 95.8%; in test [2], 74%; in test [3], 103%; in [4], 75.9%; in test [5], 78.2%; in test [6], 101%. Besides, the growth in test [7] is 87.4%; in test [8] it was 74.8%; in test [10], 89.1%.

`O=C1c2cc(Cl)ccc2-c2c(O)cc(Cl)cc21`: the growth in test [1] was 62.3%; in [2], 72.1%; in [3], 72.2%; in test [4], 49.6%; in test [5], 114%; in [6], 66%. Moreover, the growth in [7] is 90.7%; in test [8] it was 109%; in [10], 47.3%.

Turning to `O=C(N/N=C/c1ccccc1O)c1ccccc1`, the growth in test [1] is -3.08% (active); in test [2] it was 21.7%; in test [3] it was 47.2%; in test [4] it was 12.2%; in test [5] it was 46%; in test [7] it was 7.12% (active). In addition, the figures for the growth in test [8], in [9] and in test [10] were 71.4%, -28.1% (active) and 14.7%, respectively.

Consider `COc1cc(-c2nc(-c3nnc(-c4cccnc4)o3)c3ccccn23)cc(OC)c1OC`, for which the growth in test [1] was 111%; in test [2] it was 106%; in [3], 99.6%; in test [4], 74.9%; in [5], 109%; in [6], 99%. The growth was 104% in [7], 83% in test [8] and 93.7% in [10].

As to `O=[N+]([O-])C1CC2C=CC1C2` (stereo not drawn), the growth is 92.8% in test [1]; 92.7% in test [2]; 102% in [3]; 80.8% in test [4]; 112% in test [5]; 106% in test [6]. Besides, the growth was 95.1% in [7], 78.2% in [8] and 96.1% in test [10].

For the compound `CCCCNC(=O)Oc1ccc(/C(=C(\C)c2ccc(OC)cc2)c2ccc(OCCN3CCCCC3)cc2)cc1`, the growth is 67.8% in test [1]; 68.3% in test [2]; 69.1% in [3]; 11.2% in [4]; 78.6% in test [6]; 60.3% in test [7]. Moreover, the growth in test [8] was 71%; in test [9] it was 58.5%; in test [10], 20.1%.

In the case of `Cc1ccc(S(=O)(=O)N2CCc3ccccc3CC2)cc1`, the growth is 80.9% in [1]; 22% in test [2]; 85.3% in test [3]; 70.2% in test [4]; 74.2% in [5]; 85.5% in test [6]. The values for the growth in [7], in test [8] and in [10] were 78.7%, 87.4% and 80.5%, respectively.

The record behind these values is PubChem BioAssay (NCI).
